Screens: PubChem BioAssay, NMMLSC
Hits are enriched below; roughly 1.2% of the tested compounds scored in any of these assays.
RGS16-Gao – RGS16-Galphao interaction regulator (human) | O15492+P09471 | bead-based flow cytometry RGS16-Galphao binding, fluorescence; actives lie on both sides | binding response (% of control), % at 10 µM | hit rate 0.38% among 220,000;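 further: Galphao activated by GDP with aluminum fluoride before binding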
Target sequence (O15492 whole entry, looked up): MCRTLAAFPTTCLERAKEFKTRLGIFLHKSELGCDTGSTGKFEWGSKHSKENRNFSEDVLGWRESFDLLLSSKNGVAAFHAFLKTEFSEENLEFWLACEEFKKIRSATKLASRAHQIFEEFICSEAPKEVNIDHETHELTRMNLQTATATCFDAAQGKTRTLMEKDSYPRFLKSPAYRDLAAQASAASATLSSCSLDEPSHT
Target sequence (P09471 whole entry, looked up): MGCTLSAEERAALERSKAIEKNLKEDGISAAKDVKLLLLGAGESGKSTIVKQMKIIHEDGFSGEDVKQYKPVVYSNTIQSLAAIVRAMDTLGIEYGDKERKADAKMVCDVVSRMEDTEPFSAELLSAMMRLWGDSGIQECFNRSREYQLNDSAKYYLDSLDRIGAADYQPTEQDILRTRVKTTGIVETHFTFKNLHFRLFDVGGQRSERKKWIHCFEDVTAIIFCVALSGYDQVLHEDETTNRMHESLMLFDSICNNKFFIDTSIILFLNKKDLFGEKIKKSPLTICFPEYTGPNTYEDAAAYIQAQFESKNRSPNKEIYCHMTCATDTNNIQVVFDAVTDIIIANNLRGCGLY
Avidin bead fluor – compound fluoresces at 488/530 nm on avidin beads | compound fluorescence 488/530 nm, flow cytometry; stronger effect = higher value | fluorescence (KMESF) at 10 µM | hit rate 0.38% among 220,000 | AID 1775; in the data active means fluorescence above about 47
RGS8-Gao – human RGS8-Galphao interaction regulation; multiplexed bead flow cytometry, RGS8-Galphao binding; actives lie on both sides; hit rate 0.34% among 220,000; response (percent of control binding), % at 10 µM; in the data active means response below about 60% or above about 140%; inactive means in between;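 further: Galphao activated as the GDP aluminium fluoride complex binding bead-coupled RGS8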
Target sequence (P09471 whole entry, looked up): as above
RGS4-Gao reg – human RGS4-Galphao interaction regulation; hit rate 0.33% among 220,000; P09471; Multiplexed bead flow cytometry, RGS4-Galphao binding; actives lie on both sides; binding response (% of control), % at 10 µM; in the data active means binding response below about 49% or above about 150%; inactive means in between;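 further: fluorescent Galphao activated with aluminum fluoride binding bead-coupled RGS4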
RGS7-Gao – modulates binding of RGS7 to human Galphao | Multiplexed bead flow cytometry; actives lie on both sides | AID 1439 | hit rate 0.35% among 220,000 | binding response (% of control), % at 10 µM; in the data active means binding response below about 49% or above about 150%; inconclusive means no clear call, values can overlap the other calls; inactive means in between;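 further: fluorescent Galphao held in activated GDP-AlF4 state binding bead-coupled RGS7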
GSH fluor – GSH bead compound fluorescence profile; GSH beads flow cytometry, compound fluorescence 488/530 nm; stronger effect = higher value; fluorescence (KMESF) at 10 µM; hit rate 0.25% among 190,000; AID 1776; in the data active means fluorescence above about 89;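 further: glutathione beads carrying GST-tagged Bcl family fusion proteins plus one bare bead set; values are compound well signal with DMSO vehicle wells as background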
RGS4-Gao HTS – modulates binding between human RGS4 and Galphao; shares compounds with RGS16-Gao; multiplexed bead flow cytometry, RGS–Galpha-o binding; RGS4–Galpha-o binding response, % at 10 µM; hit rate 99% among 1,600; AID 1504;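 further: fluorescently labeled Galpha-o bound to GDP with aluminium fluoride binding biotinylated RGS beads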
Biotin-avidin – counter-screen: compounds disrupting biotin binding to avidin beads; inhibition, % at 10 µM; shares compounds with RGS16-Gao; AID 1783; 1,700 tested, under 10 active; streptavidin beads, fluorescein-biotin binding, flow cytometry;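 active means inhibition above 50%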;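 further: median green fluorescence of gated singlet beads compared with DMSO control wells; 0% = DMSO wells and 100% = complete loss of bead fluorescence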
RGS8-Gao single – confirmation of regulators of human RGS8-Galphao interaction; shares compounds with RGS16-Gao; bead-based flow cytometry RGS8-Galphao binding, fluorescence; actives lie on both sides; binding response (% of control), % at 10 µM; hit rate 3% among 1,700; AID 1836; in the data active means binding response below about 72% or above about 130%; inactive means in between;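 further: Galphao activated as GDP AlF4 complex before binding bead RGS8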
RGS7-Gao single – RGS7-Galphao interaction regulation, single point confirmation | shares compounds with RGS16-Gao | hit rate 7.8% among 1,700 | bead-based flow cytometry RGS7-Galphao binding; actives lie on both sides | AID 1837 | response (percent of control binding), % at 10 µM; in the data active means response below about 75% or above about 130%; inactive means in between;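 further: fluorescent Galphao activated with GDP and aluminum fluoride binding bead-coupled RGS7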
RGS16-Gao conf – RGS16-Galphao interaction regulation, single point confirmation. shares compounds with RGS16-Gao. bead-based flow cytometry, RGS16-Galphao binding; actives lie on both sides. response (% of control binding), % at 10 µM. hit rate 4% among 1,700. AID 1838; in the data active means response below about 74% or above about 130%; inactive means in between;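 further: Galphao activated as the GDP aluminium fluoride complex binding bead-coupled RGS16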
RGS4-Gao single – RGS4-Galphao interaction regulation, single point confirmation; AID 1840; hit rate 4% among 1,700; binding response (% of control), % at 10 µM; shares compounds with RGS16-Gao; RGS4-Galphao binding, multiplexed bead flow cytometry; actives lie on both sides; in the data active means binding response below about 74% or above about 130%; inactive means in between
RGS19-Gao single – RGS19-Galphao interaction regulation, single point confirmation; bead-based flow cytometry RGS19-Galphao binding; actives lie on both sides; hit rate 5% among 1,700; shares compounds with RGS16-Gao; AID 1841; response (percent of control binding), % at 10 µM; in the data active means response below about 50% or above about 160%; inactive means in between;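 further: 100% = no compound control and 0% = blank background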
An asterisk follows results filed as active; ? = inconclusive; · = not tested or not shown; [ ] = dose if it differs, or a comment. Unless noted, how the calls were made is not given here.

SMILES	RGS16-Gao	Avidin bead fluor	RGS8-Gao	RGS4-Gao reg	RGS7-Gao	GSH fluor	RGS4-Gao HTS	Biotin-avidin	RGS8-Gao single	RGS7-Gao single	RGS16-Gao conf	RGS4-Gao single	RGS19-Gao single
C[C@@H]1NC(=O)[C@H](CCC(=O)O)NC(=O)c2cc([N+](=O)[O-])cc(F)c2NCCC[C@@H](C(N)=O)NC1=O	99	10	101	100	98	16	·	·	·	·	·	·	·
Cc1[nH]cnc1CSCc1ccc(Cl)cc1	192*[activator]	3	147*[activator]	134	134	10	134*	-2	114	117	111	113	98
Fc1cccc2sc(Nc3nc4ccccc4s3)nc12	103	15	100	99	104	4	·	·	·	·	·	·	·
NC(=O)NC(=O)COC(=O)c1cccc(S(=O)(=O)N2CCCCCC2)c1	95	13	96	98	?	·	·	·	·	·	·	·	·
C/C(=N\NC(=O)c1cc(C(C)C)[nH]n1)c1ccco1	190*[activator]	3	126	102	106	7	102*	2	101	102	101	100	108
CC(C)Oc1ccc(C(CC(=O)O)NC(=O)c2cccs2)cc1 (stereo unspecified)	·	·	·	·	·	30	·	2	94	81	88	86	90
COc1ccccc1/C=C\C=N\n1c(-c2ccc(Cl)cc2)n[nH]c1=S	7.8*	2	58*	88	93	13	88*	-2	92	75*	82	82	51
O=C(Nc1ccc2c(c1)OCO2)N1CCN(c2cccc(C(F)(F)F)c2)CC1	-243	0	72	47*	68	32	·	-1	98	96	97	98	105
Cc1ccc(C2=NCN(c3ccc(C(=O)O)cc3)C(=S)N2)cc1	100	21	100	104	102	11	·	·	·	·	·	·	·
CCOc1ccc(CCNC(=O)c2cc3sccc3n2C)cc1OCC	-274	3	142*[activator]	155*[activator]	141	33	·	1	99	99	99	99	84
CCCn1c(N)c(C(=O)CSc2nc3ccccc3c(=O)n2Cc2ccccc2)c(=O)[nH]c1=O	354	64*	112	227*[activator]	158*[activator]	16	·	2	89	65*	78	78	48*
CCOC(=O)c1ccccc1NC(=O)CSc1nc2c(c(=O)n(C)c(=O)n2C)n1C	101	13	100	100	100	25	·	·	·	·	·	·	·
CCOC(=O)/C(=N/Nc1ccccc1)Sc1nnc(CCc2ccccc2)n1-c1ccccc1	101	3	102	98	102	17	·	·	·	·	·	·	·
CCc1nc(SCC(=O)c2ccc3c(c2)OCCO3)c2ccccc2n1	242	15	142*[activator]	120	111	25	120*	-1	105	106	105	105	97
CN(c1cccc(NC(=O)CN(c2ccc(C34CC5CC(CC(C5)C3)C4)cc2)S(C)(=O)=O)c1)S(C)(=O)=O	104	7	101	104	105	24	·	·	·	·	·	·	·
COc1ccccc1N1CCN(C(=O)CSc2nc(-c3ccccc3)cc(=O)[nH]2)CC1	103	29	101	100	97	22	·	·	·	·	·	·	·
O=c1c2ccccc2sn1-c1ccc(S(=O)(=O)N2CCCC2)cc1	-3.0*	4	31*	92	89	9	92*	1	59*	85	40*	91	8.6*
CCOc1ccc(CCNC(=O)c2[nH]c(C)c(C(C)=O)c2C)cc1OCC	·	·	·	·	·	10	·	3	101	96	99	98	91
Cc1ccc(OCCN2C(=O)c3ccccc3C2=O)c(C)c1	89	9	100	90	92	51	·	·	·	·	·	·	·
COc1ccccc1N1CCN(C(=O)c2c(-c3ccccc3Cl)noc2C)CC1	-11*	10	77	64	74	9	64*	0	100	101	98	98	102
O=C(Nc1ccccc1C(=O)OCC(=O)c1c[nH]c2ccccc12)c1ccco1	99	6	104	97	101	15	·	·	·	·	·	·	·
O=C(Nc1ccccc1)Nc1snnc1C(=O)Nc1cccc(O)c1	12*	2	24*	16*	16*	15	·	2	105	113	106	106	105
COCCN1C(=O)c2ccccc2C(C(=O)NCCN(C)C)C1c1ccc(F)cc1 (stereo unspecified)	96	32	96	91	93	24	·	·	·	·	·	·	·
O=C(NCc1ccccc1)c1cnsn1	6.7*	1	13*	24*	9.6*	13	·	-1	103	102	102	102	93
Cc1ccccc1-n1c(=O)c(C#N)cc2c(=O)n3ccccc3nc21	103	7	103	99	96	4	·	·	·	·	·	·	·
SMILES	RGS16-Gao	Avidin bead fluor	RGS8-Gao	RGS4-Gao reg	RGS7-Gao	GSH fluor	RGS4-Gao HTS	Biotin-avidin	RGS8-Gao single	RGS7-Gao single	RGS16-Gao conf	RGS4-Gao single	RGS19-Gao single
O=C(NNC(=O)C1CC2CCC1C2)c1sc2ccccc2c1Cl (stereo unspecified)	103	94*	101	109	166*[activator]	17	109*	-2	101	102	104	103	106
CN(c1ccccc1)S(=O)(=O)c1cccc(C(=O)Nc2ccc3c(c2)CCC3)c1	18*	8	87	102	91	12	102*	-1	101	103	103	102	94
Cc1ccccc1OCC(=O)N(Cc1cccs1)C1CCS(=O)(=O)C1 (stereo unspecified)	99	14	94	89	97	10	·	·	·	·	·	·	·
O=C(NCCNC1CCC(c2ccccc2)CC1)c1cccs1 (stereo unspecified)	227	8	125	103	102	16	·	·	·	·	·	·	·
N#CC(C(=O)OC1CCCCC1)c1nc2ccccc2nc1N1CCOCC1 (stereo unspecified)	106	110*	96	119	171*[activator]	4	119*	·	·	·	·	·	·
Cc1ccc(-c2nn(CCC(=O)O)cc2CCC(=O)O)cc1	100	12	103	105	104	12	·	·	·	·	·	·	·
CCNC(=S)N/N=C/c1cccs1	68	21	96	99	96	16	·	·	·	·	·	·	·
O=C(Nc1cccc2ncccc12)c1cccc(F)c1	97	12	96	88	93	7	·	·	·	·	·	·	·
